Test results: PubChem BioAssay (NCATS)
Results filed as inconclusive are left out. Calls of active or inactive are those of the source. Unless noted, calls follow the shape of the dose curve; as a rule, active = well fitted curve in the direction sought with a large enough effect; inconclusive = small, poorly fitted or top-dose-only effect, or another doubt; inactive = no such curve, though single readings can be large; an effect the other way counts as inactive or inconclusive.

Key:
[1] = Validation of Assay for Modulators of Lamin A Splicing (AID 1459; active = well fitted curve in the direction sought with a large enough effect in the signal ratio; the % refers to the signal ratio;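 also: cells exposed to compound for two days before reading; 0% is about no effect; ratio rise marks activators and ratio drop marks inhibitors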)
In short: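 S3 HeLa cells stably expressing a lamin A-EGFP splicing minigene and DsRed2 were seeded at 600 cells/well in Opti-MEM with 2% FBS, pin-dosed, and incubated 48 hrs at 37 °C, 5% CO2. Laser-scanning cytometry (488 nm) gave GFP/RFP total intensity ratio.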

[2] = target: DNA repair nuclease/redox regulator APEX1 (Homo sapiens) (UniProt P27695); assay: qHTS Validation Assay for Inhibitors of the Human Apurinic/apyrimidinic Endonuclease 1 (APE1) (AID 1705;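 also: TAMRA fluorescence gain over two minutes as APE1 cuts a quenched THF abasic duplex; series mostly up to about 57 µM; % is scaled to controls: 0 for no effect and ±100 for the full control effect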)
In short: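 Human APE1 was preincubated with compound for 15 min at room temperature, then 50 nM (final) THF-abasic double-stranded DNA substrate bearing 5'-TAMRA and 3'-BHQ-2 was added. Incision-driven fluorescence rise (ex 525/em 598 nm) was read kinetically.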

[3] = Counterscreen for APE1 Inhibitors: Fluorescent Dye Displacement Validation Assay (AID 1707);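 also: plate controls were ThO with dsDNA and no compound for no effect and ThO without dsDNA for full effect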
In short: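 Thiazole Orange displacement from dsDNA: 250 nM ThO with 50 nM TAMRA-labelled abasic-site (tetrahydrofuran) duplex in 50 mM Tris-HCl pH7.5, 50mM NaCl, 2 mM MgCl2, 0.01% Tween-20. Loss of endpoint fluorescence (ex 480 nm, em 540 nm) flags DNA binders.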

[4] = qHTS for differential inhibitors of proliferation of Plasmodium falciparum line 3D7 (AID 1876); also: potency is read from the fitted curve at half-maximal effect
[5] = target: Ferritin light chain (Equus caballus) (UniProt P02791); assay: qHTS Validation Assay for Identification of Novel General Anesthetics (AID 2323); also: series mostly up to about 77 µM; % is scaled to controls: 0 for no effect and ±100 for the full control effect
In short: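 Competitive displacement of profluorescent 1-aminoanthracene (1-AMA, 50% saturated solution in PBS) from 10 uM horse-spleen apoferritin. Compounds incubated 10 min at room temperature; fluorescence read at 380 nm excitation/535 nm emission, normalized to free 1-AMA and complex, fitted with four-parameter Hill equation.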

[6] = target: ATP-dependent DNA helicase Q1 (Homo sapiens) (UniProt P46063); assay: qHTS Validation Assay for Inhibitors of RecQ-Like Dna Helicase 1 (RECQ1) (AID 2353);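 also: plate controls were DMSO vehicle for no effect and enzyme-free control for full effect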
In short: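 50 nM RECQ1T1 preincubated 15 min with compound in Tris pH 8.0 buffer with MgCl2, DTT, Tween-20 and 2.5 ug/ml poly(dI-dC); started with 200 nM TAMRA/BHQ-2 forked duplex and 2 mM ATP. Unwinding read as fluorescence (525/598 nm), two reads 2 h apart.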

[7] = Validation screen for small molecules that induce DNA re-replication in MCF 10A normal breast cells (AID 463097); also: 0% is about no effect; nearly all actives have a fitted effect of over 60% in size
In short: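 Readout: Hoechst nuclear fluorescence intensity, 405 ex / 500-530 em, by scanning plate imager; re-replication scored as increase in nuclei with elevated DNA content. Cells exposed to compound 48 hr, 37 C, 5% CO2 beforehand.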

[8] = Quantitative high throughput screen for delayed death inhibitors of the malarial parasite plastid, 96 hour incubation (AID 488745); also: nearly all actives have a fitted effect of over 70% in size; also: potency is read from the fitted curve at half-maximal effect
In short: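 Luciferase-expressing P. falciparum in erythrocytes (2% hematocrit, 0.1% parasitemia) incubated with compound for 96 h at 37 C, 5% CO2, in RPMI 1640 with 0.5% Albumax. Growth inhibition read as decreased luminescence.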

[9] = Quantitative high throughput screen for delayed death inhibitors of the malarial parasite plastid, 48 hour incubation (AID 488752); also: nearly all actives have a fitted effect of over 65% in size; also: potency is read from the fitted curve at half-maximal effect
In short: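 Erythrocytes infected with firefly luciferase-expressing P. falciparum (2% hematocrit, 0.1% parasitemia) cultured with compound for 48 h at 37 C, 5% CO2, in RPMI 1640/0.5% Albumax. Growth inhibition read as loss of luminescence.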

[10] = target: M-phase phosphoprotein 8 (Homo sapiens) (UniProt Q99549); assay: qHTS Validation Assay for Inhibitors for MPP8 Chromodomain Interactions with Methylated Histone Tails (AID 488949); also: nearly all actives have a fitted effect of over 55% in size; also: potency is read from the fitted curve at half-maximal effect
In short: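 MPP8 (50 nM) was preincubated with biotinylated H3(1-18)K9me3 peptide (50 nM) in PBS pH 7.4, 0.01% Tween-20 for 30 min at room temperature, then with compounds for 30 min; binding was detected by AlphaScreen.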

[11] = target: Transient receptor potential cation channel subfamily V member 1 (Homo sapiens) (UniProt Q8NER1); assay: HTS Assay for Compounds that Act as Enhancers of the Vanilloid Receptor 1 (AID 488979); also: 0% is about no effect
In short: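 TRPV1-expressing cells loaded with Fluo-8 calcium dye; compounds added and calcium influx read kinetically for 3 min (agonist phase), then capsaicin at EC20 added and read 2 min more for enhancement. Fluorescence ex 480/em 520 nm.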

[12] = target: Thyrotropin receptor (Homo sapiens) (UniProt P16473); assay: qHTS Assay for Antagonists of the Thyroid Stimulating Hormone Receptor (AID 488980); also: series mostly up to about 58 µM; 0% is about no effect
In short: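 HEK293 cells transfected with human TSHR, suspended in HEPES-buffered HBSS with 70 uM RO 20-1724, were treated with compounds plus TSH at EC80 (4 nM final). cAMP was measured by competitive HTRF (cryptate anti-cAMP antibody, cAMP-d2 acceptor).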

[13] = target: Thyrotropin-releasing hormone receptor (Homo sapiens) (UniProt P34981); assay: qHTS for Small Molecule Agonists and Allosteric Enhancers of Human TRH Receptor: Validation Screen for Agonists (AID 493127;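 active = calcium activation more than 3 SD above the typical response in the agonist read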; also: 0% is about no effect); conditions: TRH receptor agonist cell assay; at 2 µM; stronger effect = higher value
In short: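 TRHR cells loaded with fluo-8 calcium dye; FDSS kinetic fluorescence (Ex 480/Em 530) read at 1 s/cycle after 23 nL compound addition. Agonist-mode calcium response recorded before the 10 nM TRH (EC20) addition.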

[14] = target: Galactokinase (Homo sapiens) (UniProt P51570); assay: qHTS Validation Assay for Inhibitors of Human Galactokinase (GALK) (AID 493189); also: 0% is about no effect
In short: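 GALK (5 nM) with 35 uM ATP and 100 uM galactose in HEPES pH8.0, MgCl2, NaCl, DTT, BSA; 1 h at room temperature. Residual ATP read by Kinase-Glo Plus luminescence after 10 min.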

[15] = Validation screen for small molecules that induce DNA re-replication in SW480 colon adenocarcinoma cells (AID 504364); also: 0% is about no effect
In short: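 SW480 cells (250/well) exposed 48 h at 37 C, 5% CO2, then Hoechst-stained 40 min. Nuclear DNA content imaged by fluorescence scanning (405 nm excitation, 500-530 nm emission); re-replication scored as increased nuclei with elevated intensity.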

[16] = qHTS for differential inhibitors of proliferation of Plasmodium falciparum line D10 (AID 1877);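 also: parasites grown with compound for 72 h before DNA staining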; also: potency is read from the fitted curve at half-maximal effect
[17] = qHTS for differential inhibitors of proliferation of Plasmodium falciparum line Dd2 (AID 1882); conditions: Potency: Plasmodium falciparum Dd2 proliferation inhibition; also: nearly all actives have a fitted effect of over 65% in size; also: potency is read from the fitted curve at half-maximal effect
In short: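 Dd2-infected erythrocytes (0.3% parasitemia, 2.5% hematocrit final) incubated with compound 72 h at 37 C, 5% CO2; lysed with saponin/Triton buffer containing SYBR Green I, incubated overnight in the dark, then read by fluorescence (485/535 nm). Normalized to 0.29 uM artemisinin and DMSO.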

[18] = target: Voltage-gated inwardly rectifying potassium channel KCNH2 (Homo sapiens) (UniProt Q12809); assay: qHTS Assay for Small Molecule Inhibitors of the Human hERG Channel Activity (AID 588834);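 also: lower thallium flux fluorescence means stronger hERG block; nearly all actives have a fitted effect of over 50% in size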; also: potency is read from the fitted curve at half-maximal effect
In short: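 U2OS cells transduced with hERG via BacMam (MOI ~100), plated 2000/well, loaded with FluxOR thallium dye, compound ~10 min, then stimulation buffer; fluorescence decrease read kinetically; AC50 from Hill fits.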

Chain of Transient receptor potential cation channel subfamily V member 1 (Homo sapiens) (Q8NER1 whole entry, looked up): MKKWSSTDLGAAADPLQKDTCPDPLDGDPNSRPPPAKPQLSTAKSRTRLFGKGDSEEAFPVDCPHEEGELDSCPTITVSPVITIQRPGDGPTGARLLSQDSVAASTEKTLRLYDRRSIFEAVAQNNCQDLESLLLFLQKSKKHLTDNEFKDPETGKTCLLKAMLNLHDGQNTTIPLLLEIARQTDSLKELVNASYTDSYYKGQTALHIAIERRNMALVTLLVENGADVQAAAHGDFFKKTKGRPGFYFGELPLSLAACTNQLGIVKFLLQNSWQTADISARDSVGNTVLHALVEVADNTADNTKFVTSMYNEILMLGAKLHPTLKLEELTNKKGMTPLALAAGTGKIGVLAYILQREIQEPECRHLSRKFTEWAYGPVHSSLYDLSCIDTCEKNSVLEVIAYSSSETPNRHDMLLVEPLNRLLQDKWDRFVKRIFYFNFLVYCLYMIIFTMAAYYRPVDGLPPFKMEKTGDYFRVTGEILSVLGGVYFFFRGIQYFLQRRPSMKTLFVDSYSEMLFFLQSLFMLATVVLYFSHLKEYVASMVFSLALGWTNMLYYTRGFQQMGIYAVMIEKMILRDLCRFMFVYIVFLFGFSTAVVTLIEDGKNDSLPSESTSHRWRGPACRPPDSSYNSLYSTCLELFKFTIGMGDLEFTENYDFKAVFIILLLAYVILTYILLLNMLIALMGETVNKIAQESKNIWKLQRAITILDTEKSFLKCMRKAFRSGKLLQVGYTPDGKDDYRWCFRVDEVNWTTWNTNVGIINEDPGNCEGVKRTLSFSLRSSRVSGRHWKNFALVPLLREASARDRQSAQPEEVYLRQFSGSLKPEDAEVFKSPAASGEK
Chain of ATP-dependent DNA helicase Q1 (Homo sapiens) (P46063 whole entry, looked up): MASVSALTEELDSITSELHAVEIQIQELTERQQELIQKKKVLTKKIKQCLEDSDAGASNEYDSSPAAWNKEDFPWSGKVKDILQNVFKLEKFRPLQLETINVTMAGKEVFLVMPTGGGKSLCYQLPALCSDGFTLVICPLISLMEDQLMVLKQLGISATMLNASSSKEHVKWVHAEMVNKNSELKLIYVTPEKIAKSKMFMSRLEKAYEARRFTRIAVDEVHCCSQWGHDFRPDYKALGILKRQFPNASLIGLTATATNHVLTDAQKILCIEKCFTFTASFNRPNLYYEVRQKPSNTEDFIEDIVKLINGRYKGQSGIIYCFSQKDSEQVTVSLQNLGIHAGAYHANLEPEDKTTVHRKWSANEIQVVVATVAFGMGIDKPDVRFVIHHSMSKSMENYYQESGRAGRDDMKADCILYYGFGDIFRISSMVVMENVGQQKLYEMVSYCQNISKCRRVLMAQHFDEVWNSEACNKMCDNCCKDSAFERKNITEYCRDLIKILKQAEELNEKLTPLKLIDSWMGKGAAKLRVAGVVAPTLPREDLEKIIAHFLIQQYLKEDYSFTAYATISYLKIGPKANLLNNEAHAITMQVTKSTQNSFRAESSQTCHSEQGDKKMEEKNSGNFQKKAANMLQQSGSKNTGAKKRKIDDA
Chain of DNA repair nuclease/redox regulator APEX1 (Homo sapiens) (P27695 whole entry, looked up): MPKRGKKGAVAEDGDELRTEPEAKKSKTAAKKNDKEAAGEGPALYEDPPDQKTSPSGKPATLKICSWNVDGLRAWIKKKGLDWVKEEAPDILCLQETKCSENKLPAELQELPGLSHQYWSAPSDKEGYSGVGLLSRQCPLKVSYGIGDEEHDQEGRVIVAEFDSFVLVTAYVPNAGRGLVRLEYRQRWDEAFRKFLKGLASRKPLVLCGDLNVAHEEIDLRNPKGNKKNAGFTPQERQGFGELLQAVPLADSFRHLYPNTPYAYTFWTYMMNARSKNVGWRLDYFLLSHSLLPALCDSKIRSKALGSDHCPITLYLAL
Chain of Ferritin light chain (Equus caballus) (P02791 2-175 limits assumed): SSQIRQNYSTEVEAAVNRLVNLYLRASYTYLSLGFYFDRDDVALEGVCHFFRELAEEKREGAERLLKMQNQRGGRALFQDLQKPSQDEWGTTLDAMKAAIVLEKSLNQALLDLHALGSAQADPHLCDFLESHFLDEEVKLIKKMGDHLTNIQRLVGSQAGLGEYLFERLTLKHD
Chain of M-phase phosphoprotein 8 (Homo sapiens) (Q99549 whole entry, looked up): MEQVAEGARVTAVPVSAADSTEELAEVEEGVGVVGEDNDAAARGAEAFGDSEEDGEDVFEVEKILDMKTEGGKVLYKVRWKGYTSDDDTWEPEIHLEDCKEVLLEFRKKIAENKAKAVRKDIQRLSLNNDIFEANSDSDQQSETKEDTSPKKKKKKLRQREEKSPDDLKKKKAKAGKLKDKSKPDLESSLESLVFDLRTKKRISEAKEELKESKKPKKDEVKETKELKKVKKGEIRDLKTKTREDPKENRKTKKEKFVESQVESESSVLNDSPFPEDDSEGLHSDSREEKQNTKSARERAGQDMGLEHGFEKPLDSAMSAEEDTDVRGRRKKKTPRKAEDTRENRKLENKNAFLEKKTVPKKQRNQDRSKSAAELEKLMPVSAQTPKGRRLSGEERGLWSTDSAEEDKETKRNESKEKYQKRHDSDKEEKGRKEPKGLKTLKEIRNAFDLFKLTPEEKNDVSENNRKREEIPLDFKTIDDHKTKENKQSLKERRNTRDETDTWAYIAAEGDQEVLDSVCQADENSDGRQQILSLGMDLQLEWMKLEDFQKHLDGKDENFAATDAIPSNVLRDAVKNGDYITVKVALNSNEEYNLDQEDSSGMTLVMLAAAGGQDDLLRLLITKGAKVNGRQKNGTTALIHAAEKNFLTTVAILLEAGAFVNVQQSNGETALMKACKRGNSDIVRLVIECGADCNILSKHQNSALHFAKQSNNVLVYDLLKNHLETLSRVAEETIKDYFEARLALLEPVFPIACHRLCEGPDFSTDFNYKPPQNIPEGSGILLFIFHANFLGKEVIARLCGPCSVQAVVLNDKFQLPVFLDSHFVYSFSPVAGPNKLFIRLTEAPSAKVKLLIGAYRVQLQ
Chain of Galactokinase (Homo sapiens) (P51570 whole entry, looked up): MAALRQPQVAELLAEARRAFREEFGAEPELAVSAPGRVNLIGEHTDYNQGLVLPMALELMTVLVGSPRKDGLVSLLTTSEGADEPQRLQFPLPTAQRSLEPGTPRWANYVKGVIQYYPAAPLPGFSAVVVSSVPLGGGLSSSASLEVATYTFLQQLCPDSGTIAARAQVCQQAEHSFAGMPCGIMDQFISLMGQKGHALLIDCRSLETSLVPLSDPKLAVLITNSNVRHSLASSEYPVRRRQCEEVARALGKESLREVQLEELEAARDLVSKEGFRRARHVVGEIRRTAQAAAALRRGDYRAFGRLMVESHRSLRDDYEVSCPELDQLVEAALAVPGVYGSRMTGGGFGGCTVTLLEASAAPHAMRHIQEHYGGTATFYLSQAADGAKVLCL
Chain of Thyrotropin-releasing hormone receptor (Homo sapiens) (P34981 whole entry, looked up): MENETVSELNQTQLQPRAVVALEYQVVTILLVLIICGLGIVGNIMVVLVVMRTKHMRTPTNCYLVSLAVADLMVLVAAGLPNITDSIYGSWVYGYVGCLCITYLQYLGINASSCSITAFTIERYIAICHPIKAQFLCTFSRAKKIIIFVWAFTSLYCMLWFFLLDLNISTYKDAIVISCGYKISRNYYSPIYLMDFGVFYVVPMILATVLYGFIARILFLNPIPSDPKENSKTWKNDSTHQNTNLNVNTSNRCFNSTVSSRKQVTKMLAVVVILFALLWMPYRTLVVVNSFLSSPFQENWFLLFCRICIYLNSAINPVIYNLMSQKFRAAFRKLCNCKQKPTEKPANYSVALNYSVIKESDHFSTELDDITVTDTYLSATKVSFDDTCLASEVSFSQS
Chain of Thyrotropin receptor (Homo sapiens) (P16473 whole entry, looked up): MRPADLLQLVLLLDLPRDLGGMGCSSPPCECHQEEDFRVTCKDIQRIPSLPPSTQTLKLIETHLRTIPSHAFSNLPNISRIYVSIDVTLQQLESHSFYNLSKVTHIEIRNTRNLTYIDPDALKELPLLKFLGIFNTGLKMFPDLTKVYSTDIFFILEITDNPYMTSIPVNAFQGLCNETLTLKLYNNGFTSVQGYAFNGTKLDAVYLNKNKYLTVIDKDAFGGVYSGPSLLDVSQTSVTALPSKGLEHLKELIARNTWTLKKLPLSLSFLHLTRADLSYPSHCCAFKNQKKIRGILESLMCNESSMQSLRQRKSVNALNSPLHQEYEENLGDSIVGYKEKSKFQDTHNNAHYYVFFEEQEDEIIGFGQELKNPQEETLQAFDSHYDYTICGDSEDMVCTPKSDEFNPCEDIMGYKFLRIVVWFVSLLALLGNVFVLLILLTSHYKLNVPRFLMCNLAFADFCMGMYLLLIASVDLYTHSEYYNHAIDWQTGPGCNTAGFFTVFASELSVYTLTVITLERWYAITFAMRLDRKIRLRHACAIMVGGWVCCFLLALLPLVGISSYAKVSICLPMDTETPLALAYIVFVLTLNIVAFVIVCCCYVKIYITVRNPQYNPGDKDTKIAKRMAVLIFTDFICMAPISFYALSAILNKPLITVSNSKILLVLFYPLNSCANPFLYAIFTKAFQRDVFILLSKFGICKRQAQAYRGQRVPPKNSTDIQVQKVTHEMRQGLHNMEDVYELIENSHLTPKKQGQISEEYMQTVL

COc1cc2c(cc1OC)C(c1ccccc1)CN(C)CC2 (stereo unspecified)
inactive: outcome [1] | Potency [2] | Potency [3] | outcome [5] | Potency [6] | outcome [7] | Potency [8] | Potency [9] | Potency [10] | outcome [11] | outcome [12] | activation [13] 1.81% | outcome [14] | outcome [15]
active: Potency [4] 14.1 µM

CCSC(N)=Nc1ccc(C(F)(F)F)cc1
inactive: outcome [1] | Potency [2] | Potency [3] | Potency [4] | Potency [16] | Potency [17] | Potency [6] | outcome [7] | Potency [8] | Potency [9] | Potency [10] | outcome [11] | outcome [12] | activation [13] -5.5% | outcome [14] | outcome [15] | Potency [18]

COC(=O)c1c(-c2cc(OC)c(OC)c(OC)c2)c2ccc(OCc3ccccn3)cc2c(=O)n1-c1ccc(N)cc1
inactive: outcome [1] | Potency [2] | Potency [3] | outcome [5] | Potency [6] | outcome [7] | outcome [11] | outcome [12] | activation [13] -4% | outcome [14] | outcome [15]
active: Potency [4] 3.98 µM | Potency [16] 7.08 µM | Potency [17] 2 µM | Potency [8] 7.38 µM | Potency [9] 9.28 µM | Potency [10] 28.2 µM

CCn1c(=O)c2[nH]c(-c3ccccc3)nc2n(CC)c1=O
inactive: outcome [1] | Potency [2] | Potency [3] | Potency [4] | Potency [16] | Potency [17] | Potency [6] | outcome [7] | Potency [9] | Potency [10] | outcome [11] | outcome [12] | activation [13] 0.688% | outcome [14] | outcome [15]

CC(O)[C@@H](O)[C@H]1CNc2nc(N)[nH]c(=O)c2N1 (stereo partly specified)
inactive: outcome [1] | Potency [2] | Potency [3] | Potency [4] | Potency [16] | Potency [17] | Potency [6] | outcome [7] | Potency [8] | Potency [9] | Potency [10] | outcome [11] | outcome [12] | activation [13] 0.0625% | outcome [14] | outcome [15]

OC[C@H]1O[C@@H](n2cnc3c(N[C@H]4CC5CCC4C5)ncnc32)[C@H](O)[C@@H]1O (stereo partly specified)
inactive: outcome [1] | Potency [2] | Potency [3] | Potency [4] | Potency [16] | Potency [17] | outcome [5] | Potency [6] | outcome [7] | Potency [8] | Potency [9] | Potency [10] | outcome [11] | outcome [12] | activation [13] 0.875% | outcome [14] | outcome [15] | Potency [18]

NCCCCNS(=O)(=O)c1cccc2c(Cl)cccc12
inactive: outcome [1] | Potency [2] | Potency [3] | outcome [5] | Potency [6] | Potency [10] | outcome [12] | activation [13] 0.5% | outcome [14]
active: Potency [4] 8.91 µM | Potency [16] 10 µM | Potency [9] 14.7 µM | Potency [18] 4.47 µM

Nc1ncnc2c1nc(Sc1ccc(Cl)cc1)n2[C@H]1O[C@@H]2COP(=O)(O)O[C@H]2[C@@H]1O
inactive: outcome [1] | Potency [2] | Potency [3] | outcome [5] | Potency [6] | outcome [7] | Potency [8] | Potency [9] | Potency [10] | outcome [11] | outcome [12] | activation [13] 1.31% | outcome [14] | outcome [15] | Potency [18]

Nc1nc2c(nc(Br)n2C2O[C@H]3COP(=O)(O)O[C@@H]3C2O)c(=O)[nH]1 (stereo partly specified)
active: Potency [4] 10 µM | Potency [17] 7.94 µM | Potency [9] 10.4 µM
inactive: outcome [1] | Potency [2] | Potency [3] | outcome [5] | Potency [6] | outcome [7] | Potency [10] | outcome [11] | outcome [12] | activation [13] 0.812% | outcome [14] | outcome [15]

Nc1ncnc2c1ncn2[C@@H]1O[C@H](CO)[C@H](O)[C@H]1O
inactive: outcome [1] | Potency [2] | Potency [3] | Potency [4] | Potency [16] | Potency [17] | outcome [5] | Potency [6] | outcome [7] | Potency [8] | Potency [9] | Potency [10] | outcome [11] | outcome [12] | activation [13] 1.5% | outcome [14] | outcome [15]

C[C@H]1CC2[C@@H]3CCC4=CC(=O)C=C[C@]4(C)[C@@]3(Cl)[C@@H](O)C[C@]2(C)[C@@]1(O)C(=O)CO (stereo partly specified)
inactive: outcome [1] | Potency [2] | Potency [3] | Potency [4] | Potency [16] | Potency [17] | outcome [5] | Potency [6] | outcome [7] | Potency [8] | Potency [9] | Potency [10] | outcome [11] | outcome [12] | activation [13] 0.25% | outcome [14] | outcome [15] | Potency [18]
